# Test results as given in PubChem BioAssay AID588689 (Southern Research Specialized Biocontainment Screening …, 2011).
# In all, about 340,000 compounds went through this assay and about 1,000 (0.29%) were called active. Rule as the data show it: inconclusive = inhibition above about 29% without an active follow-up result; inactive = below that. These entries were drawn from the full list. Results with a measured potency or affinity are listed apart.
# Molecular target: Genome polyprotein (Dengue virus type 2 (strain 16681-PDK53)) (UniProt P29991)
# Assay: Dengue-2 NS5 methyltransferase inhibitors, primary screen, biochemical, confirmation dose response (AID 588689)
# Details: Dengue-2 NS5 methyltransferase capping enzyme assay, at 25 µM, stronger effect = higher value
# [1] = measured here: pilot screen replicate inhibition
Compound,inhibition,inhibition [1] [%]
CCOc1ccc(OCC)c(S(=O)(=O)n2cnc(C)c2)c1,4.27% (inactive),–
CC(C)N1CCc2c(sc(NC(=O)c3ccco3)c2C(N)=O)C1,-17.8% (inactive),–
O=C(NN=C1CCN(Cc2ccccc2)CC1)c1ccccc1,-11% (inactive),–
CSc1nc(N)nc2c1ncn2CC(=O)NCCCc1ccccc1,-9.58% (inactive),-1.21
Cc1cc(O)c(C(C)C)cc1N=Cc1cc([N+](=O)[O-])ccc1O,73.1% (inactive),–
Cc1cc(O)c(C(C)C)cc1N=Cc1ccccc1O,73.5% (inactive),–
CN(C(=O)c1cc(C(=O)N(C)c2ccccc2)cc([N+](=O)[O-])c1)c1ccccc1,-8.48% (inactive),–
Cc1ccc(C(=O)c2coc3cc([N+](=O)[O-])c(O)c([N+](=O)[O-])c23)cc1,8.29% (inactive),–
Cc1oc2ccc(O)cc2c1C(=O)c1ccc([N+](=O)[O-])cc1,-2.6% (inactive),–
Cc1oc2ccc(O)cc2c1C(=O)c1ccc(Br)cc1,1.53% (inactive),–
COc1ccc(OC)c(C(=O)c2c(C)oc3cc([N+](=O)[O-])c(O)c([N+](=O)[O-])c23)c1,25.1% (inactive),–
CCc1ccc(NC(=O)Cn2ncc3c4ccccc4n(C)c3c2=O)cc1,-6.09% (inactive),–
CCCOc1ccc(C(=O)CCC(=O)Nc2ccc(N3CCN(C)CC3)cc2)cc1,-15.3% (inactive),–
CCOC(=O)c1c(NC(=O)/C=C/C(=O)O)sc(C)c1-c1ccc(F)cc1,23.7% (inactive),–
CCOC(=O)c1c(NC(=O)/C=C\C(=O)O)sc(C)c1-c1ccccc1,-5.1% (inactive),–
COC(=O)c1c(NC(=O)/C=C/C(=O)O)sc(C)c1-c1ccc(C)c(C)c1,18.9% (inactive),–
CCc1c(C)sc(NC(=O)/C=C/C(=O)O)c1C(N)=O,-7.73% (inactive),–
COC(=O)c1c(NC(=O)/C=C/C(=O)O)sc(C)c1-c1ccc(C)cc1,-1.47% (inactive),–
COC(=O)c1c(NC(=O)/C=C/C(=O)O)sc(Cc2ccccc2)c1C,8.38% (inactive),–
CCOC(=O)c1c(C)nn(-c2ccc(NC(=O)/C=C/C(=O)O)cc2)c1C,-3.06% (inactive),–

Compound,inhibition,inhibition [1] [%]
Cc1sc(NC(=O)/C=C/C(=O)O)c(C(N)=O)c1-c1ccc(C(C)(C)C)cc1,15.2% (inactive),–
NC(=O)C1(N2CCCCC2)CCN(C2CC(=O)N(Cc3cccs3)C2=O)CC1 (stereo not drawn),-7.74% (inactive),–
O=C(N/N=C/c1ccccc1O)C(=O)Nc1ccccn1,-0.76% (inactive),–
CCCn1c(SCc2cc(=O)[nH]c3ccccc23)nc2c1c(=O)n(C)c(=O)n2C,-2.04% (inactive),-0.155
Cc1ccccc1Cn1c(CN2CCN(C(=O)c3ccco3)CC2)nc2c1c(=O)n(C)c(=O)n2C,-5.56% (inactive),–
CCc1ccc(NS(=O)(=O)c2ccc3oc(=O)ccc3c2)cc1,1.32% (inactive),1.83
O=C(NCc1ccccc1)c1cccc(S(=O)(=O)NCc2ccccc2)c1,-6.73% (inactive),–
O=C(Nc1ccc(C(F)(F)F)cc1)C1CCCCN1S(=O)(=O)c1ccccc1 (stereo not drawn),-9.59% (inactive),–
COc1ccc(-n2nc(C(=O)NCC(=O)N(C)Cc3ccccc3)c3ccccc3c2=O)cc1,-2.44% (inactive),–
O=C1C(Cl)=C(N2CCCCCC2)C(=O)N1c1ccccc1Cl,8.59% (inactive),–
O=C1C(Cl)=C(N2CCCCC2)C(=O)N1c1ccccc1Cl,16.1% (inactive),–
Cc1ccccc1N1C(=O)C(Cl)=C(N2CCN(c3ccccc3)CC2)C1=O,-3.27% (inactive),–
Cc1ccccc1N1C(=O)C(Cl)=C(N2CCCCCC2)C1=O,-0.78% (inactive),–
CCc1ccccc1N1C(=O)c2cccc3c(N4CCOCC4)c([N+](=O)[O-])cc(c23)C1=O,-4.86% (inactive),–
CC1=CC(C)(C)C(C(=O)O)C(C(=O)O)C1 (stereo not drawn),-2.42% (inactive),–
CCOC(=O)/C(C#N)=C1/C=C(C)c2ccccc2N1,-9.35% (inactive),–
O=C(O)COc1ccc2c(c1)O/C(=C\c1cccs1)C2=O,-8.5% (inactive),–
O=C(CSc1nncn1-c1ccccc1)N1CCCC1,-4.17% (inactive),–
CCc1ccc(NC(=O)C2CCCN(S(=O)(=O)c3ccc4c(c3)CCCN4C(C)=O)C2)cc1 (stereo not drawn),2.65% (inactive),–
CC(C)C(O)P(=O)(OCc1ccccc1)c1ccc(N(C)C)cc1 (stereo not drawn),1.35% (inactive),-3.66

Compound,inhibition,inhibition [1] [%]
CCOC(=O)C1CCCN1C(=O)c1ccc(OC)c(Br)c1 (stereo not drawn),0% (inactive),–
Cc1[nH]c2ccc(Br)cc2c(=S)c1C/C=C/Cl,0% (inactive),–
CC(=O)c1c(C)oc2c1cc(O)c1ccccc12,-5.41% (inactive),–
CC(=O)c1coc2c1cc(O)c1ccccc12,-0.78% (inactive),–
CCN(C(=O)CCN1C(=O)c2ccccc2S1(=O)=O)c1ccccc1,-2.22% (inactive),–
COc1ccc(C(=O)N2CCOC2CNC(=O)C(=O)NCc2ccc(C)cc2)cc1 (stereo not drawn),1.73% (inactive),–
CSc1nc(-c2ccccc2)nc(NC(=O)C(C)C)c1C(C)=O,-10.3% (inactive),–
O=C(NC1CC2CCCC(C1)N2S(=O)(=O)c1ccccc1)c1ccco1 (stereo not drawn),1.41% (inactive),–
CSCC[C@H](NC(=O)c1cccs1)c1nnc2ccccn12,5.35% (inactive),–
COc1ccc(S(=O)(=O)Nc2cc3c(C(C)=O)c(C)oc3c3ccccc23)cc1,-1.56% (inactive),–
CC(=O)c1c(C)oc2c1cc(NS(=O)(=O)c1ccc(C(=O)O)cc1)c1ccccc12,15.7% (inactive),–
Cc1oc2c(cc(NS(=O)(=O)c3ccc(F)cc3)c3ccccc32)c1C(=O)O,11.6% (inactive),–
CCOC(=O)c1c(C)oc2ccc(NS(=O)(=O)c3ccc(C(=O)O)cc3)cc12,4.37% (inactive),–
O=C(Cn1cnc2ccccc2c1=O)NCC(=O)N1CCN(Cc2ccc3c(c2)OCO3)CC1,-2.08% (inactive),–
Cc1cccc(NC(=O)Nc2cnccn2)c1,-2.65% (inactive),–
Cn1c(=O)c2c(ncn2CCC(=O)N/N=C/c2cccnc2)n(C)c1=O,0.78% (inactive),–
CN1C(=O)N(c2ccc(Cl)cc2)C(C)(O)CC1(C)C (stereo not drawn),-7.17% (inactive),–
COc1cc2cccc(OC)c(=O)c2c(O)c1OC,-2.72% (inactive),–
Oc1cccc2cc3cccc(O)c3c(O)c12,-2.2% (inactive),–
